Screening data (PubChem BioAssay)
This is one part of a sample in which hits are shown more often than they occur.
BLM inh-1: qHTS Assay for Inhibitors of Bloom's syndrome helicase (BLM) | recombinant BLM DNA unwinding, fluorescence dequenching | 0.2% of 350,000 active | AID 2528, 2010 | Potency, µM (titrated, usually from 56.1 µM), without a hit: at the top dose activity change, negative = inhibition, most hits filed as inhibitors | RecQ-like DNA helicase BLM (Homo sapiens), P54132;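 further: plate controls were vehicle for no effect and no enzyme for full effect; nearly all actives have a fitted effect of over 35% in size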
Target sequence (P54132 whole entry, looked up): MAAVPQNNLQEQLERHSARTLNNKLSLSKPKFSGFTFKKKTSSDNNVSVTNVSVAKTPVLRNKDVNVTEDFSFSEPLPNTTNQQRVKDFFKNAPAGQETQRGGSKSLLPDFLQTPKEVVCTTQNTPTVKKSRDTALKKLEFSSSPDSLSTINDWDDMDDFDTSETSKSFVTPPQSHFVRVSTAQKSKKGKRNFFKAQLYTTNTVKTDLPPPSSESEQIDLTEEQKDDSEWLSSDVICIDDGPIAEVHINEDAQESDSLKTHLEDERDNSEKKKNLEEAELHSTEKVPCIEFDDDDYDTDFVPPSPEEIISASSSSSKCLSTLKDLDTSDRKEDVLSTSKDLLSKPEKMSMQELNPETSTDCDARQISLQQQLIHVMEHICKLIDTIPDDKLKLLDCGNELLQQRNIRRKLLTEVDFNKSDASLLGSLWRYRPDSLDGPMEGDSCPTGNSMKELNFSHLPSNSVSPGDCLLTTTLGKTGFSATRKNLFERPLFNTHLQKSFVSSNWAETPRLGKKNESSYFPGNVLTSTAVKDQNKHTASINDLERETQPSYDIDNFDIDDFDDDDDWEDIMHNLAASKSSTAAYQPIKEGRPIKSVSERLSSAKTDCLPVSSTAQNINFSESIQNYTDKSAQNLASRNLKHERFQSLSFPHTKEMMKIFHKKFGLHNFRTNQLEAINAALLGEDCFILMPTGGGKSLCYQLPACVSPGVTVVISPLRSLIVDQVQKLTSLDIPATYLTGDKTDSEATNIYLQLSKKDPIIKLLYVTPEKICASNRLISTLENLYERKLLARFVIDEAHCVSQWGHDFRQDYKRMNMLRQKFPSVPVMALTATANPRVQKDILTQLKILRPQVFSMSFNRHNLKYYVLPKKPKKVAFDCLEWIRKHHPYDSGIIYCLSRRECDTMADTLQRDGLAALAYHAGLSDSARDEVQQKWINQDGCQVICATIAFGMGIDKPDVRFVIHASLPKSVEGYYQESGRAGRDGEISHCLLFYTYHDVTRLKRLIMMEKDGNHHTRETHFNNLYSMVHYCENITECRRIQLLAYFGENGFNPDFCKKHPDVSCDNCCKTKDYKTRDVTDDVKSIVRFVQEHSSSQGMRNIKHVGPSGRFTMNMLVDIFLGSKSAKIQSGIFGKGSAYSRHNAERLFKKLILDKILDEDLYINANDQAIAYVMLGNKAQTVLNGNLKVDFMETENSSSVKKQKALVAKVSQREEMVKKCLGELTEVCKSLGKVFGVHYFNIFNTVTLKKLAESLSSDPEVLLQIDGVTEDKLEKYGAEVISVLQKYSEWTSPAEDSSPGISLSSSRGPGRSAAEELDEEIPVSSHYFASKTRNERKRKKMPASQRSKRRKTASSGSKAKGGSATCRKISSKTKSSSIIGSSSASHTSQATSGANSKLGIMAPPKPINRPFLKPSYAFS
L3MBTL1 inh: qHTS Assay for the Inhibitors of L3MBTL1; Lethal(3)malignant brain tumor-like protein 1 (Homo sapiens), Q9Y468; AlphaScreen L3MBTL1–H3K9me1 peptide binding; Potency, µM (series often up to 57.1 µM), for the others: top-dose activity, negative = inhibition, hits mostly inhibitors; 0.66% of 230,000 active; further: nearly all actives have a fitted effect of over 60% in size
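Displacement of a biotinylated histone H3(1-15) peptide monomethylated at Lys9 (75 nM) from L3MBTL1 (50 nM) was measured by AlphaScreen after a 30 min room-temperature compound incubation; cefsulodin titration served as intraplate control.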
JMJD2E inh: qHTS Assay for Inhibitors of Human Jumonji Domain Containing 2E (JMJD2E). 1.6% of 230,000 active. AID 2147, 2009. JMJD2E catalytic domain, FDH-coupled NADH fluorescence (FDH is formaldehyde dehydrogenase). Potency, µM (series often up to 57.1 µM), inactives show at the highest dose activity change, negative = inhibition, actives largely listed as inhibitors; active means well fitted inhibition curve with a large enough effect, not every such curve was filed as active; inconclusive means small, poorly fitted or top-dose-only effect, or another doubt; inactive means no such curve, though single readings can be large or run the other way;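 further: 0% = wells with enzyme and -100% = buffer wells without enzyme; nearly all actives have a fitted effect of over 50% in size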
APE1 inh-1: qHTS Assay for Inhibitors of the Human Apurinic/apyrimidinic Endonuclease 1 (APE1). DNA repair nuclease/redox regulator APEX1 (Homo sapiens), P27695. 0.35% of 350,000 active. Potency, µM (titrated, usually from 65.8 µM), without a hit: at the top dose activity change, negative = inhibition, hits mostly inhibitors. recombinant APE1, TAMRA/BHQ-2 abasic DNA cleavage fluorescence;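 further: plate controls were vehicle for no effect and reference inhibitor for full effect; nearly all actives have a fitted effect of over 55% in size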
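Kinetic fluorescence read (525 ex/598 em nm, three reads 60 s apart) of AP-site incision; signal = third minus first read. Enzyme 0.75 nM, dual-labelled THF duplex 50 nM, compound preincubation 15 min RT.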
RECQ1 inh-1: qHTS Assay for Inhibitors of RecQ-Like Dna Helicase 1 (RECQ1) | RECQ1 DNA unwinding, red fluorescence kinetic read | Potency, µM (doses to about 57.3 µM), without a hit: top-dose activity, negative = inhibition, usual class: inhibitors | 0.54% of 240,000 active;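 further: plate controls were vehicle for no effect and no enzyme for full effect; nearly all actives have a fitted effect of over 30% in size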
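50 nM RECQ1T1 preincubated 15 min with compound in Tris pH 8.0 buffer with MgCl2, DTT, Tween-20 and 2.5 ug/ml poly(dI-dC); started with 200 nM TAMRA/BHQ-2 forked duplex and 2 mM ATP. Unwinding read as fluorescence (525/598 nm), two reads 2 h apart.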
APE1 dye cs: Counterscreen for APE1 Inhibitors: Fluorescent Dye Displacement Assay | shares compounds with APE1 inh-1 | DNA fluorescent dye displacement counterscreen, fluorescence | Potency, µM (highest dose often 28.5 µM), for inactives: top-dose activity change, negative = inhibition, most hits filed as inhibitors | 7% of 480 active | AID 2564, 2010;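 further: loss of thiazole orange fluorescence as the dye is displaced from duplex DNA; 0% = ThO with dsDNA and no compound and -100% = ThO without dsDNA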
EndoIV counter: Counterscreen for APE1 Inhibitors: qHTS Assay for Inhibitors of Endonuclease IV | shares compounds with APE1 inh-1 | E. coli Endo IV, fluorogenic AP-site DNA cleavage | Potency, µM (series often up to 27.1 µM), inactives show at the highest dose activity change, negative = inhibition, most hits filed as inhibitors | 4% of 560 active | AID 2565, 2010;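 further: plate controls were uninhibited enzyme wells for no effect and no enzyme buffer wells for full effect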
APE1 inh-2: Confirmation qHTS Assay for Inhibitors of the Human Apurinic/apyrimidinic Endonuclease 1 (APE1); shares compounds with APE1 inh-1; purified APE1, fluorogenic abasic-site DNA cleavage; Potency, µM (titrated, usually from 57.1 µM), inactives show top-dose activity change, negative = inhibition, actives largely listed as inhibitors; 44% of 750 active; AID 2572, 2010; further: nearly all actives have a fitted effect of over 30% in size
APE1 FP inh: qHTS FP-Based Assay for Inhibitors of the Human Apurinic/apyrimidinic Endonuclease 1 (APE1) | shares compounds with APE1 inh-1 | APE1 binding to TAMRA-labelled double-stranded DNA, fluorescence polarization displacement | Potency, µM (series often up to 28.5 µM), inactives show top-dose activity, negative = inhibition, most hits filed as inhibitors | 7% of 480 active | AID 2573, 2010
BLM inh-2: qHTS Confirmation Assay for Inhibitors of Bloom's syndrome helicase (BLM); shares compounds with BLM inh-1; Potency, µM, for inactives: max response, negative = inhibition, usual class: inhibitors; AID 2585, 2010; 40% of 220 active; BLM DNA unwinding, fluorescence quenching, biochemical;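 further: strand separation dequenches TAMRA so unwinding raises red fluorescence; series mostly up to about 69 µM; nearly all actives have a fitted effect of over 45% in size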
RECQ1 inh conf: Confirmation qHTS Assay for Inhibitors of RecQ-Like Dna Helicase 1 (RECQ1). Potency, µM (series often up to 229 µM), inactives show top-dose activity change, negative = inhibition, actives largely listed as inhibitors. AID 2708, 2010. RECQ1 helicase DNA unwinding, fluorescence. 28% of 610 active. shares compounds with RECQ1 inh-1; further: nearly all actives have a fitted effect of over 45% in size
RECQ1 ADP FP: Counterscreen for RECQ1 Inhibitors: ADP Fluorescence Polarization Displacement Assay | shares compounds with RECQ1 inh-1 | ADP fluorescence polarization displacement counterscreen | Potency, µM (top dose mostly 228 µM), without a hit: top-dose activity change, negative = inhibition, hits mostly inhibitors | 27% of 530 active | AID 2711, 2010; further: nearly all actives have a fitted effect of over 45% in size
RECQ1 inh-2: Confirmation qHTS Assay for Inhibitors of RecQ-Like Dna Helicase 1 (RECQ1) - Round 2 Cherry Picks; Potency, µM (top dose mostly 119 µM), inactives show at the top dose activity, negative = inhibition, hits mostly inhibitors; 15% of 1,100 active; shares compounds with RECQ1 inh-1; AID 504841, 2011; recombinant RECQ1 DNA unwinding, red fluorescence; further: nearly all actives have a fitted effect of over 50% in size
The depositor's hits bear a star; [ ] = dose if it differs, or a comment. Unless noted, the call rests on the fitted dose curve; in most records, active means well fitted curve in the direction sought with a large enough effect; inconclusive means small, poorly fitted or top-dose-only effect, or another doubt; inactive means no such curve, though single readings can be large; an effect the other way counts as inactive or inconclusive. Unless noted, on the % scale 0 is the no-effect control and ±100 the full control effect; potency means the concentration at half of the fitted maximal effect.

Screening COc1ccc(-c2cc(=O)c3c(O)c(OC)c(O[C@@H]4OC(COC5OC(C)C(O)C(O)[C@@H]5O)C(O)C(O)C4O)cc3o2)cc1 (some centres undefined) returned BLM inh-1 -0.3%, JMJD2E inh inconclusive, APE1 inh-1 -6.9% and RECQ1 inh-1 -5.2%.
`CCN(CC)C(=O)c1nc[nH]c1C(=O)O[C@@H](C)c1ccccc1` gave L3MBTL1 inh 2.1% and APE1 inh-1 17.9%.
Screening Cc1cc(C(=O)O)ccc1N/C=C1\CCCC(C)C1=O (centres undefined) returned BLM inh-1 -0.2%, JMJD2E inh -4.6%, APE1 inh-1 -5.4% and RECQ1 inh-1 inactive.
For O=C(O)c1cc(-c2ccc(/C=N/NC(=S)Nc3ccccc3)o2)ccc1Cl the results were BLM inh-1 4.2%, L3MBTL1 inh inconclusive, JMJD2E inh inconclusive, APE1 inh-1 inconclusive and RECQ1 inh-1 inconclusive.
O=C(NN1C(=O)/C(=C/C=C/c2ccco2)SC1=S)c1ccncc1 was read as BLM inh-1 2.5%, JMJD2E inh 20µM*, APE1 inh-1 4.47µM*, RECQ1 inh-1 3.55µM*, APE1 dye cs 1.5%, EndoIV counter 86.1%, APE1 inh-2 4.47µM*, APE1 FP inh inconclusive, RECQ1 inh conf 22.4µM* and RECQ1 ADP FP 12.6µM*.
For CC(C)C[C@H](NC(=O)c1nc[nH]c1C(=O)NCCCCCNC(=O)OC(C)(C)C)C(=O)OCc1ccccc1 the results were BLM inh-1 -16.3%, L3MBTL1 inh -8.6%, JMJD2E inh -2.7%, APE1 inh-1 inconclusive, RECQ1 inh-1 inconclusive and RECQ1 inh-2 -19.8%.
`Cn1c(SCC(=O)O)nc2sc3c(c2c1=O)CCC3` gave BLM inh-1 3.6%, L3MBTL1 inh 3.8% and APE1 inh-1 -10.4%.
`Cc1cc(O)c(Oc2cc(C)cc(O)c2O)c(O)c1` gave BLM inh-1 -4.0%, L3MBTL1 inh -1.7%, JMJD2E inh 12.6µM*, APE1 inh-1 10µM*, RECQ1 inh-1 12.6µM*, APE1 dye cs 5.0%, EndoIV counter 77.3%, APE1 inh-2 inconclusive, APE1 FP inh 5.5% and RECQ1 inh-2 inconclusive.
For CN1C2CCC1CC(NC(=O)c1cccc(C(F)(F)F)c1)C2 (centres undefined) the results were BLM inh-1 -0.1% and APE1 inh-1 21.6%.
`Nc1ccc(N)c(C(=O)O)c1` gave BLM inh-1 5.62µM*, JMJD2E inh -5.8%, APE1 inh-1 1.26µM*, RECQ1 inh-1 11.2µM* and APE1 inh-2 2.24µM*.
For CCOc1ccc2oc(-c3ccccc3)c(C(=O)O)c2c1 the results were BLM inh-1 -0.8%, L3MBTL1 inh 16.9%[11.4 µM], JMJD2E inh inconclusive, APE1 inh-1 7.9%, RECQ1 inh-1 inconclusive and RECQ1 inh-2 -6.8%.
`O=C(OCC(=O)N1CCCCCC1)c1ccc(Cl)c(S(=O)(=O)N2CCCC2)c1` gave BLM inh-1 -6.8%, L3MBTL1 inh -23.8%, JMJD2E inh 12.7%, APE1 inh-1 inconclusive, RECQ1 inh-1 -18.3%, APE1 dye cs 16.9%, EndoIV counter 7.6%, APE1 inh-2 inconclusive and APE1 FP inh -5.4%.
Screening CCn1c(CSc2nc3ccccc3s2)nnc1SCC(=O)c1ccc(O)c(O)c1 returned BLM inh-1 -11.1%, JMJD2E inh 14.1µM*, APE1 inh-1 17.8µM*, RECQ1 inh-1 7.94µM*, APE1 dye cs inconclusive, EndoIV counter 151.0%, APE1 inh-2 inconclusive, APE1 FP inh 7.8%, RECQ1 inh conf 14.0%[114 µM], RECQ1 ADP FP inconclusive and RECQ1 inh-2 inconclusive.
Screening CCOC(=O)NCc1ccc(S(=O)(=O)Nc2ccc(C)cc2)cc1 returned BLM inh-1 -2.8%, L3MBTL1 inh -3.3%, JMJD2E inh 3.6%, APE1 inh-1 1.0% and RECQ1 inh-1 -4.7%.
Cc1ccc(CNC(=O)C(Cc2ccccc2)NS(=O)(=O)c2ccc3c(c2)CCC(=O)N3)cc1 (centres undefined) was read as BLM inh-1 -0.3%, JMJD2E inh 3.6%, APE1 inh-1 -2.5%, RECQ1 inh-1 -3.9%, RECQ1 inh conf -5.6% and RECQ1 ADP FP 11.2%.
